# Results filed as inconclusive are left out. A number with no mark means an inactive call. Active and inactive are the calls of the source. Calls follow the shape of the dose curve; as a rule, active = well fitted inhibition curve with a large enough effect; inconclusive = small, poorly fitted or top-dose-only effect; inactive = flat fitted curve, though single readings scatter.
# Biological target: Calcium and integrin-binding protein 1 (Homo sapiens) (UniProt Q99828)
# Experiment: Primary qHTS for Identification of Calcium Integrin Binding Protein 1 (CIB1) Competitor (AID 1508620);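 also: GST tagged CIB1 binding a fluorescein labelled alphaIIb integrin peptide tracer; top concentration of the series differs between compounds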
# Conditions: CIB1-GST / FITC-alphaIIb peptide fluorescence polarization; series mostly up to 114 µM; activity change, negative = inhibition: at the top concentration
# Summary of the method: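 CIB1-GST (1 uM final) and compound incubated 15 min at room temperature before adding FITC-alphaIIb peptide tracer (100 nM final). Competition for binding read by fluorescence polarization (ex 480, em 540) after another 15 min at room temperature.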
# % is scaled to controls: 0 for no effect and ±100 for the full control effect.
# Calcium and integrin-binding protein 1 (Homo sapiens), sequence (Q99828 whole entry, looked up): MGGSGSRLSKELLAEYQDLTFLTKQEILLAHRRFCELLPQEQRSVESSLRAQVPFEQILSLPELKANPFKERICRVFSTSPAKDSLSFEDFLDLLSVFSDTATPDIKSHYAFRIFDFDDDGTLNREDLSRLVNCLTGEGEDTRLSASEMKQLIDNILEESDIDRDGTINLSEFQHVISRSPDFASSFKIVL
SMILES,"activity change, negative = inhibition",Potency
COC(=O)[C@@H](O)[C@H]1[C@@]2(C)CC3(O)[C@@H](C(=O)[C@H]2O)[C@]24O[C@]25CC(=O)O[C@@H](c2ccoc2)[C@]5(C)CCC4[C@]13C (some centres undefined),-8.07% [at 57.7 µM],
COc1ccc(CCO[C@@H]2O[C@H](CO[C@@H]3OC[C@H](O)[C@H](O)[C@H]3O)[C@@H](O)[C@H](O)[C@H]2O)cc1,1.53% [at 57.7 µM],
Cc1cc(C(=O)N2CCCCc3ccccc32)ccc1CNC(=O)N1CCC[C@H]1C(=O)N(C)C,-4.25%,
CC(C)C(C#N)O[C@@H]1O[C@H](CO[C@@H]2O[C@@H](C)[C@H](O)[C@@H](O)[C@H]2O)[C@@H](O)[C@H](O)[C@H]1O (some centres undefined),-1.09% [at 57.7 µM],
C[C@@H]1O[C@@H](O[C@H]2[C@H](O[C@H]3[C@H](O)[C@@H](C(=O)O)O[C@@H](O[C@H]4CC[C@@]5(C)C(CC[C@]6(C)C5CC[C@]57OC[C@@]8(CCC(C)(C)CC85)[C@H](O)C[C@]76C)C4(C)C)[C@@H]3O[C@@H]3O[C@H](CO)[C@@H](O[C@@H]4OC[C@@H](O)[C@H](O)[C@H]4O)[C@H](O)[C@H]3O)O[C@H](CO)[C@H](O)[C@@H]2O)[C@H](O)[C@H](O)[C@H]1O (some centres undefined),2.06% [at 12.4 µM],
CC(=O)OC/C=C(\C)C(CC1C(C)=C(OC(C)=O)C(=O)C2C(C)(C)C(O)CCC12C)OC(C)=O (centres undefined),-10.7% [at 57.7 µM],
CN(C)c1nc(NC2CCC(NCCc3ccc(Br)cc3OC(F)(F)F)CC2)nc2ccccc12 (centres undefined),23.9%,
Nc1ncnc2c1ncn2CCNCCCCCO,-3.92%,
O=C(O)c1cccc(S(=O)(=O)N2CCc3ccccc3C2)c1,-3.02%,
CC(=O)N[C@@H](CCCCN)C(=O)N(C)[C@@H](CC(C)C)C(=O)N[C@H](C(=O)N(C)[C@@H](Cc1ccccc1)C(=O)N[C@H](Cc1ccccc1)C(N)=O)C(C)C,1.59% [at 12.4 µM],
C[C@]1(CO)CCC[C@]2(C)C3=C(CCC12)COC3 (some centres undefined),-0.927%,
CC1CCC2(OC1)OC1CC3C4CCC5C[C@@H](O[C@@H]6O[C@H](CO[C@@H]7OC[C@@H](O)[C@H](O)[C@H]7O)[C@H](O)[C@H](O)[C@H]6O)CC[C@]5(C)C4CC[C@]3(C)C1C2C (some centres undefined),2.94% [at 30.2 µM],
C[C@H]1Oc2cc(cnc2N)-c2c(nn(C)c2C#N)CN(C)C(=O)c2ccc(F)cc21,,inactive
C=CC(=O)Nc1cccc(Nc2nc(Nc3ccc(N4CCN(C(C)=O)CC4)cc3OC)ncc2C(F)(F)F)c1,-14.2%,
COc1cc(O)cc(C)c1C(=O)OC1C(CO)OC(OC2C(O)C(O)C(O)C(O)C2O)C(O)C1O (centres undefined),-7.58% [at 57.7 µM],
COc1ccc(CN2C(=O)C(=O)c3cc(S(=O)(=O)N4CCC[C@H]4COc4cccnc4)ccc32)cc1,-7.66%,
CC1=C(CCC(C)O[C@@H]2O[C@H](CO)[C@@H](O)[C@H](O)[C@H]2O)C(C)(C)CCC1=O (some centres undefined),-6.3% [at 57.7 µM],
C=CC(=O)Nc1cccc(CN2C(=O)N(c3c(Cl)c(OC)cc(OC)c3Cl)Cc3cnc(NCCCCN(CC)CC)nc32)c1,0.933%,
COC(=O)N[C@H](C(=O)N1[C@@H]2CC[C@@H](C2)[C@H]1c1nc2ccc(-c3ccc4c(c3)C(F)(F)c3cc(-c5cnc([C@@H]6CCC7(CC7)N6C(=O)[C@@H](NC(=O)OC)C(C)C)[nH]5)ccc3-4)cc2[nH]1)C(C)C,1.14% [at 57.7 µM],
CCc1cnn2c(NCc3ccc[n+]([O-])c3)cc(N3CCCCC3CCO)nc12 (centres undefined),-4.43%,

SMILES,"activity change, negative = inhibition",Potency
O=C(CCc1ccccc1)N1CCC(O)(Cn2cnc3cc(Cl)ccc3c2=O)CC1,-3.08%,
COc1cc2c(cc1O)[C@H](c1ccc(O[C@@H]3O[C@H](CO)[C@@H](O)[C@H](O)[C@H]3O)c(OC)c1)[C@@H](CO)[C@](O)(CO)C2,2.67% [at 57.7 µM],
O=C(O)c1cc2cccc([N+](=O)[O-])c2[nH]1,-11.5%,
CC(/C=C/C1=CC2=CC(=O)C(C)(O)C(O)C2=CO1)=C\C(C)CCO (centres undefined),1.86% [at 57.7 µM],
CO[C@@H](C)Cn1c(=O)n(C)c2cnc3ccc(-c4cncc(C(C)(C)O)c4)cc3c21,-2.5%,
C1CCC[C@H]2CCCN3CC[C@@H](CCCCCC[C@@H]4CCCN5CC[C@@H](CC1)O[C@@H]45)O[C@@H]23,-0.14% [at 0.247 µM],
O=C(N/N=C/c1ccc(O)c(O)c1)c1cc2ccccc2cc1O,-2.84% [at 30.2 µM],
CC1(C)CC[C@]2(C(=O)O[C@@H]3O[C@H](CO)[C@@H](O)[C@H](O)[C@H]3O)CC[C@]3(C)C(=CCC4[C@@]5(C)C[C@@H](O)[C@H](O)C(C)(C)C5CC[C@]43C)C2[C@@H]1O (some centres undefined),-10.2% [at 30.2 µM],
Cc1ccc(NC(=O)C(=O)NC2CC(C)(C)NC(C)(C)C2)cc1,-1.53%,
C=C(C(=O)O)[C@@H]1CC[C@@]2(C)CC[C@H](O)[C@@]2(C(C)=O)C1,-1.05%,
O=C(Nc1ccc(Cl)cc1F)c1ccccc1O,2.9%,
O=C(NCc1ccccn1)Nc1nnc(-c2ccco2)o1,-9.23%,
COc1ccc(Oc2cc(C)c(-c3csc(NC(=O)c4ccncc4)n3)c(C)c2)cc1,-4.91%,
COc1cc2c3c(cc4ccccc4c3c1O)NC2=O,-12.8%,
C[S+](CC[C@H](N)C(=O)[O-])C[C@H]1O[C@@H](n2cnc3c(N)ncnc32)[C@H](O)[C@@H]1O (some centres undefined),0.492%,
CC1=C(C(=O)O)/C(=C\CO[C@@H]2O[C@H](CO)[C@@H](O)[C@H](O)[C@H]2O)C(OC(=O)/C=C\c2ccc(O)cc2)C1 (some centres undefined),-5.83% [at 57.7 µM],
CCS(=O)(=O)N1CCN(c2ccc(Nc3ncc(C(N)=O)c(NC4CC4)n3)cc2)CC1,-0.745%,
N[C@@]1(C(=O)O)CC[C@H]2[C@H](C(=O)O)[C@H]21,1.38%,
CC12CCC(C(OC3OC(COC4OCC(O)(CO)C4O)C(O)C(O)C3O)C1)C(C)(C)O2 (centres undefined),-0.287% [at 57.7 µM],

# Source: PubChem BioAssay (NCATS)
